# The panel holds about 83,000 compounds, 20% with a hit somewhere; the sample as a whole holds those more often.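 Method: cells in 96-well plates; compound added at one concentration; 48 h incubation; percent growth measured; values under 10 scored active.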 Unmarked numbers belong to inactive results. Activity calls are given as the source filed them.
# Experiments:
# Assay in all cases: NCI-60 one-dose screen, 48 h (100 = growth as untreated, 0 = no growth, -100 = all killed)
# Conditions in all cases: 10 µM unless noted
# HCT-15 colon = tested on: HCT-15 colon
# HT29 colon = tested on: HT29 colon
# SNB-19 CNS = tested on: SNB-19 CNS
# U251 CNS = tested on: U251 CNS
# PC-3 prostate = tested on: PC-3 prostate
# SK-MEL-5 melanoma = tested on: SK-MEL-5 melanoma
# UACC-62 melanoma = tested on: UACC-62 melanoma
# LOX IMVI melanoma = tested on: LOX IMVI melanoma
# SK-MEL-28 melanoma = tested on: SK-MEL-28 melanoma
# SNB-75 CNS = tested on: SNB-75 CNS
Structure (SMILES),growth (HCT-15 colon) [%],growth (HT29 colon),growth (SNB-19 CNS),growth (U251 CNS),growth (PC-3 prostate),growth (SK-MEL-5 melanoma),growth (UACC-62 melanoma),growth (LOX IMVI melanoma),growth (SK-MEL-28 melanoma),growth (SNB-75 CNS)
COC1=CC2C=C(C3N(c4ccccc4)NC(=O)[C@@H]4CCCN34)C(=O)NC2C=C1 (some centres not stated),101,102%,104%,110%,102%,102%,104%,92.8%,108%,
COC(=O)[C@]1(C)CCC[C@]2(C)[C@H]3C[C@H]4C(C(C)C)=C[C@]3(CC[C@H]21)[C@@H]1C(=O)N(CCC#N)C(=O)[C@@H]14,83.2,70.5%,102%,87.8%,31.2%,71.6%,62.9%,98.1%,108%,
COc1ccc2c(c1)OC13Oc4cc(OC)ccc4C=C1CCCCC3=C2,92.6,71.5%,106%,89.7%,69.6%,91.5%,89.4%,99.8%,111%,
CNS(=O)(=O)c1cccc(-c2ccc3c4c(n(C)c(=O)c3c2)-c2ccccc2C4=O)c1,30.5,45.8%,31.3%,23.2%,73.4%,48.3%,56.3%,35.1%,93%,
Cc1cc(C)nc(NS(=O)(=O)c2ccc(Nc3ccc4c5c(n(CCCN(C)C)c(=O)c4c3)-c3ccccc3C5=O)cc2)n1,90.3,74.8%,91%,75.3%,86.3%,85.6%,93.3%,72.6%,117%,
CCCS(=O)(=O)Nc1ccc(F)c(C(=O)c2c[nH]c3ncc(-c4ccc(OCCCC5CCCCN5)nc4)cc23)c1F (configuration not stated),102,2.79% (active),77.5%,61.2%,53%,44.7%,,32.8%,-1.65% (active),
CCCCc1n(Cc2ccc3ccccc3n2)cc[n+]1Cc1ccc2ccccc2c1,76.7,-8.3% (active),7.08% (active),,1.01% (active),-94.3% (active),-57.7% (active),-26.5% (active),0.554% (active),
CC(C)NS(=O)(=O)c1cccc(-c2ccc3c(=O)n(CCCN)c4c(c3c2)C(=O)c2ccccc2-4)c1,102,89.6%,111%,104%,102%,98.8%,108%,94.4%,110%,
COC(=O)c1ccc2c(c1)NC(=O)[C@@H]1CCCN21,,98.5%,94.2%,102%,100%,96.8%,94.6%,88.5%,106%,83.1%
Cc1cc(NC(=O)CNc2nc(Oc3ccc(F)cc3)nc(-c3ccc(F)cc3)n2)ccc1Cl,,94%,100%,98.4%,89.1%,99.1%,97.5%,96.1%,109%,87.8%
O=C(Nc1ccccc1)NS(=O)(=O)c1c[nH]c(=S)[nH]c1=O,,73.7%,106%,93.3%,100%,104%,99.5%,92.4%,116%,89.2%
N#CC(C#N)=C1NC(c2ccccc2)=C(c2ccccc2)C(c2ccccc2Cl)=C1C#N,,80.4%,106%,103%,87.8%,105%,102%,91.5%,114%,107%
Cc1cccc(C)c1NCc1nnc(-c2ccc(O)cc2)o1,,106%,108%,105%,95.1%,101%,100%,96.8%,102%,77.8%
COc1ccc(-c2nnc(N3CCN(C(=O)CN4CCN(c5ccc(OC)cc5)CC4)CC3)nc2-c2ccc(OC)cc2)cc1,,4.12% (active),96.1%,4.4% (active),-96.4% (active),-50.2% (active),-48.2% (active),-63.3% (active),-84.1% (active),65.7%
CCCCc1nc(Cl)c(C2CC(c3ccc(Cl)cc3)=NN2c2cc(Cl)cc(Cl)c2)[nH]1 (configuration not stated),,85.4%,93%,90.7%,45.6%,69.1%,78.2%,67.2%,99.8%,65.6%
C#CCN(CCCOc1ccc(Cl)cc1Cl)CCCSC(=O)CCCCCN1/C(=C\C=C2/CCCC(/C=C/C3=[N+](CCCCCC(=O)[O-])c4ccccc4C3(C)C)=C2Cl)C(C)(C)c2ccccc21,,-26.7% (active),14.7%,-63.8% (active),20.9%,-25.7% (active),-25.8% (active),-29.8% (active),-9.83% (active),42.4%
Cn1c2ccccc2c2c(OC(=O)c3ccccc3)c3c(nc21)-c1ccccc1C3,,92.1%,105%,107%,87.3%,96.6%,92.5%,88.3%,111%,90.8%
C#C[C@@]1(O)[C@@H](CO)O[C@@H](n2cc(-c3ccco3)c3c(N)ncnc32)[C@@H]1O,,28.8%,94.4%,81.8%,49.1%,89%,80.2%,65.6%,93.2%,
O=C(N/N=C/C[C@@H]1[C@@H](/C=C/[C@@H](O)COc2cccc(Cl)c2)[C@H](O)C[C@@H]1O)c1ccncc1,,71.1%,98.1%,92.9%,91%,96.6%,92.9%,94.3%,103%,90.5%
CCn1cc(C(=O)O)c(=O)c2cc(F)c(N3CCN(CC(=O)Nc4ccc(/C(C)=N/OC)cc4)CC3)cc21,,94%,91.7%,94.3%,85.5%,96.4%,90.5%,80%,100%,76.8%
N#CC1(C#N)C2=C(CCCC2)NC(c2c(F)cccc2Cl)C1(C#N)C#N (configuration not stated),,17.3%,69.2%,60.7%,72.1%,63.9%,40.8%,53.4%,65.8%,51.1%
CCOC(=O)c1c(-c2ccc(O)cc2)c(C#N)c2c(C#N)c(N)nn2c1N,,43%,74.8%,63.3%,68.9%,52.9%,36.9%,55.2%,68.6%,65.7%
S=c1ssnc1-c1cc2ccccc2o1,,56.6%,82%,91.5%,14.9%,68.7%,86.6%,60.5%,93.2%,80.8%

Structure (SMILES),growth (HCT-15 colon) [%],growth (HT29 colon),growth (SNB-19 CNS),growth (U251 CNS),growth (PC-3 prostate),growth (SK-MEL-5 melanoma),growth (UACC-62 melanoma),growth (LOX IMVI melanoma),growth (SK-MEL-28 melanoma),growth (SNB-75 CNS)
NC[C@@H]1CCN(c2cc3c(cc2F)c(=O)n(N)c(=O)n3Cc2ccc(-c3ccccc3)cc2)C1,,30.4%,102%,64.5%,71.4%,72.4%,94.6%,78.9%,113%,77.9%
CN1CCN(C(=O)[C@@]2(C)CC[C@]3(C)CC[C@]4(C)C(=CC[C@@H]5[C@@]6(C)CC[C@H](OC(=O)c7cccnc7)C(C)(C)[C@@H]6CC[C@]54C)[C@@H]3C2)CC1,,8.46% (active),19.8%,-69.8% (active),46.8%,64.4%,82.1%,-26.4% (active),76.7%,90.4%
O=C1C(=O)c2c(nc3ccc(Br)cn23)-c2ccccc21,,-29.1% (active),-86.4% (active),-100% (active),-63.4% (active),-97.6% (active),-87.6% (active),-76.6% (active),-60% (active),-95.3% (active)
COC(=O)/C=C1\SC(=Nc2ccc(C(F)(F)F)cc2)N(CCc2c[nH]c3ccccc23)C1=O,,-34.1% (active),-51.7% (active),-87.8% (active),-61.1% (active),-88.8% (active),-62.5% (active),-97% (active),-58.9% (active),59.2%
CN1CCN(/C=C2\CC(C(=O)NCc3ccc(Cl)cc3Cl)NC2=O)CC1 (configuration not stated),,99%,100%,100%,90.9%,95.8%,96.6%,100%,110%,106%
CCOc1ccc(C2N(c3cc(OC)c(OC)c(OC)c3)C(=O)C2(F)F)cc1 (configuration not stated),,12.3%,54.1%,36.2%,37.3%,6.76% (active),,27.6%,66.8%,55.9%
CC[C@]12C=CCN3CC[C@@]4(c5ccc(OC)cc5N(C)[C@H]4[C@@](O)(C(=O)OC)[C@@H]1OC(=O)CCC(=O)O[C@H]1CC[C@H]4[C@@H]5CC[C@H]6CC(=O)CC[C@]6(C)[C@H]5CC[C@]14C)[C@@H]32,,-2.17% (active),37.5%,18.1%,12.3%,7.1% (active),29.3%,27.9%,46.5%,41.9%
COc1ccc(N(C)c2nc(Cl)nc3ccn(C)c23)cc1,,-2.47% (active),25.3%,3.67% (active),16.1%,-44.2% (active),39.1%,27.6%,49.2%,56.8%
COC(=O)c1cncc(C(=O)Nc2ccc(-n3cnc4ccccc43)cc2)c1,,96.5%,99.1%,91.4%,92.1%,93.9%,93.4%,96.4%,103%,117%
COc1ccc(Nc2nc(SCC(C)C)nc(-c3ccc(F)cc3)c2C#N)cc1,,24.3%,50.3%,56.7%,49.2%,53.6%,40.6%,57.8%,72.2%,70.6%
Cc1[nH]c(N=Nc2ccccc2)nc1N=Nc1ccccc1,,31.2%,47.7%,15.9%,36.4%,48.1%,-19.7% (active),3.24% (active),52.2%,45.1%
COc1cc(-c2csc(NC(=O)Nc3cc(Cl)cc(Cl)c3)n2)cc(OC)c1OC,,21.9%,9% (active),-80.1% (active),10.7%,54.5%,-62.2% (active),6.77% (active),30.6%,-29.2% (active)
O=C(CCc1nnco1)c1nc2ccc([N+](=O)[O-])cc2[nH]1,,103%,108%,107%,96.1%,109%,96.7%,93.2%,111%,104%
Nc1c(C(=O)Nc2cccc3ccccc23)sc2nc3c(cc12)CCCCCC3,,0.156% (active),27.8%,14.4%,35.1%,45.6%,32.4%,49.1%,65.8%,10.6%
CCc1n(Cc2ccc3ccccc3c2)c2ccccc2[n+]1Cc1ccc2ccccc2c1,,25.3%,45.3%,34.4%,52.9%,38.8%,,63.7%,69.8%,59%
C=C(C)[C@@H]1CC[C@]2(C(=O)O)CC[C@]3(C)[C@H](CC[C@@H]4[C@@]5(C)C[C@@H](CC#Cc6ccccc6)C(=O)C(C)(C)[C@@H]5CC[C@]43C)[C@@H]12,,23.9%,46.3%,27.8%,35.3%,32%,42.4%,45.1%,45.1%,65.1%
COc1ccc(NC(=O)c2ccc(Nc3ncnc4[nH]c(C)c(C)c34)cc2)cc1,,103%,105%,101%,109%,98.6%,99.6%,104%,102%,93.5%
CCCn1c2cc(OCc3cn(-c4ccc(Cl)cc4)nn3)ccc2c2ccnc(C)c21,,30.7%,80.6%,47.5%,71.2%,70.6%,74.9%,65.1%,92.3%,
Fc1ccc(N/N=C/c2ccc(-n3cccn3)cc2)cc1,,93.5%,110%,103%,85.8%,107%,74.9%,83.8%,112%,99.4%
O=C1CC23OC(C(O)c4ccccc4N12)C1C(c2ccccc2)=NOC13 (configuration not stated),,13.9%,44%,40.2%,50%,31.7%,28.2%,37.8%,64.1%,33.4%
Cc1ccc(SC2c3ccc(C)cc3Oc3nc(N)c(C#N)c(N)c32)cc1 (configuration not stated),,103%,109%,85.1%,80.6%,63.8%,103%,37.7%,87.7%,73.2%
C=C1C(=O)O[C@H]2[C@H]1CC/C(COC(=O)/C=C/c1cccnc1)=C\CC[C@@]1(C)O[C@@H]21,,11.1%,75.2%,57.7%,57.5%,68.2%,41.1%,30.7%,43.7%,
COc1cc2c(cc1OCCCOc1cc3c(cc1OC)C(=O)N1CC(F)(F)C[C@H]1C=N3)N=C[C@@H]1CC(F)(F)CN1C2=O,,11.8%,24.3%,18%,3.21% (active),-77.3% (active),-71.2% (active),16%,-1.8% (active),-8.01% (active)
